Source: PubChem (National Center for Advancing Translational Sciences (NCATS))
HTT aggregate = reduces HttQ103-GFP aggregates in PC12 cells. PC12 HttQ103-GFP aggregates, Acumen cytometry, 40 h. actives 1.1% (n = 220,000). Potency, µM (highest dose often 46.1 µM), most hits filed as inhibitors. AID 1688; also: nearly all actives have a fitted effect of over 60% in size
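PC12/HTTQ103-GFP, ecdysone-inducible; teb 100 nM; cpd qHTS titration; GFP aggregates read on laser cytometer, Ex 488/Em 500-530 nm.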
FBPA coupling cs = coupling enzyme interference in Giardia aldolase counter-screen; coupling enzyme system counterscreen, AmpLite Red fluorescence; activity change, negative = inhibition, % at 58.2 µM, hits read low; actives 0.67% (n = 290,000); AID 2472; in the data active = activity change below about -30%
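First, compound is pin-transferred into glyceraldehyde-3-phosphate coupling-enzyme reagent at 57.5 uM final and held 10 min at RT. Next, substrate, coupling system and AmpLite Red are added. After 20 min RT, fluorescence (525/598 nm) is read.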
JMJD2E inh = JMJD2E (human) inhibition | B2RXH2 | JMJD2E catalytic domain, FDH-coupled NADH fluorescence (FDH is formaldehyde dehydrogenase) | Potency, µM (series often up to 57.1 µM), most hits filed as inhibitors | actives 1.6% (n = 230,000) | AID 2147; active = well fitted inhibition curve with a large enough effect, not every such curve was filed as active; inconclusive = small, poorly fitted or top-dose-only effect, or another doubt; inactive = no such curve, though single readings can be large or run the other way; also: nearly all actives have a fitted effect of over 50% in size
Target sequence (B2RXH2 1-337 limits assumed): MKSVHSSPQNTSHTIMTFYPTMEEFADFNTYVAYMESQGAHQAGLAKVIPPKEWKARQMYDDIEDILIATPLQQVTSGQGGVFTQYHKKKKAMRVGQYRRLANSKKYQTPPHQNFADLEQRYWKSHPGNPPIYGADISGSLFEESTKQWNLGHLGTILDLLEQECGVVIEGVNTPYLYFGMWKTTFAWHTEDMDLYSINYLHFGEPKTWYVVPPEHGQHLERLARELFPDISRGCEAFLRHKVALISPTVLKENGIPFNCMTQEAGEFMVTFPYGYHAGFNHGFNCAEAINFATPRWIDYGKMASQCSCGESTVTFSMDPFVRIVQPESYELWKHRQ
HTT ATP protect = Huntington cell model cytoprotection by ATP luminescence. PC12 HTT-Q103 induced, cytoprotection, ATP luminescence, 40 h. Potency, µM (series often up to 56.4 µM), usual class: activators. actives 0.14% (n = 230,000). AID 1471; also: nearly all actives have a fitted effect of over 45% in size
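PC12 cells with ecdysone-inducible HTT exon 1 Q103-GFP, induced with 100 nM tebufenozide and co-treated with library compounds in a dose series (1536-well, 1500 cells/well). Cytoprotection read as ATP content by ATPlite luminescence.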
GoLoco inh red = RGS12 GoLoco-Gai1 interaction inhibition | Gai1:RGS12 GoLoco peptide FP, rhodamine, 10 min | P63096 | actives 0.44% (n = 230,000) | Potency, µM (top dose mostly 61.6 µM), actives largely listed as inhibitors; active = well fitted inhibition curve with a large enough effect, not every such curve was filed as active; inactive = no such curve, though single readings can be large or run the other way; also: nearly all actives have a fitted effect of over 30% in size
VDR inhibitor = inhibitors of human vitamin D receptor; Potency, µM, most hits filed as inhibitors; actives 0.93% (n = 400,000); VDR-SRC2-3 peptide fluorescence polarization, 2 h; P11473
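Signal is fluorescence polarization, reporting how far test compounds block the interaction of VDR with the SRC2-3 coregulator peptide after a 2 h room-temperature incubation.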
A number is an active result; . = inactive; ? = inconclusive; / = not tested or not shown; ! = not confirmed by another sample; [ ] = another dose, or the depositor's remark. This is a sample that favours compounds with a hit; in the whole collection about 2.3% have one here. Unless noted, calls follow the shape of the dose curve; as a rule, active = well fitted curve in the direction sought with a large enough effect; inconclusive = small, poorly fitted or top-dose-only effect, or another doubt; inactive = no such curve, though single readings can be large; an effect the other way counts as inactive or inconclusive.

SMILES | HTT aggregate | FBPA coupling cs | JMJD2E inh | HTT ATP protect | GoLoco inh red | VDR inhibitor
O=C(CSC1=NCCS1)Nc1ccnc2ccccc12 | 10µM | . | . | . | . | .
O=C(N/N=C/c1ccc(N2CCOCC2)o1)c1cccc(C(F)(F)F)c1 | . | . | . | .[10 µM] | . | 25µM
CCC(/C=C1\Oc2ccc(OC)cc2N1C)=C\c1sc2ccccc2[n+]1CCCS(=O)(=O)[O-] | / | / | / | / | / | .
CCOC(=O)Cc1csc(NC(=O)NC2(C(F)(F)F)Oc3ccccc3O2)n1 | .[9.22 µM] | . | ? | . | . | ?
O=C(Nc1nnc(-c2ccc(F)cc2)o1)c1cc(Cl)sc1Cl | 11µM | . | ? | .[10 µM] | . | .
CCCSc1nnc(Sc2nnnn2-c2ccccc2)s1 | 22.4µM | . | . | .[10 µM] | . | ?
C/C=C/C=C/C(=O)N1CC2(CC(c3cccc(NC(=O)CCCCC)c3)=NO2)C[C@H]1C(N)=O (stereo partly specified) | .[9.22 µM] | . | . | .[10 µM] | . | 79µM
COc1ccccc1NC(=O)COC(=O)CCc1ccc(S(=O)(=O)N2CCOCC2)cc1 | / | / | / | / | / | .
OCc1ccc(-c2ccc(-c3ccc(CO)s3)o2)s1 | / | . | / | . | . | 10µM
O=C(Oc1c(Cl)cc(Cl)c2cccnc12)c1cccc([N+](=O)[O-])c1 | 2.82µM | . | 14.1µM | .[10 µM] | . | .
C[N+]1(C)CCC(=C2c3ccccc3CC(=O)c3sccc32)CC1 | . | / | . | ? | 14µM | .
Cc1c(C2=CCN(S(=O)(=O)c3ccc(CC(C)C)cc3)CC2)c2ccccc2n1CC(=O)N1CCCC1 | / | / | / | / | / | .
CC[n+]1c(C)sc2sc3ccccc3c21 | .[9.22 µM] | . | 14µM | .[10 µM] | 11µM | /
O=C(CNC(=O)c1ccccc1)N/N=C/c1cc(Br)ccc1O | 3.2µM | . | 28µM | / | . | .
Cc1oc2c(c1C(=O)NCc1cccnc1)C(=O)c1ccccc1C2=O | 3.55µM | . | ? | .[10 µM] | . | .
Cc1ccc(NC2=C/C(=N/S(=O)(=O)c3cccs3)c3ccccc3C2=O)cc1 | 3.5µM | -42 | . | / | . | .
O=c1c(/C=N/OCc2ccc(Cl)cc2Cl)c[nH]n1-c1cccc(Cl)n1 | 10µM | . | ? | . | . | .
O=C1c2cccnc2-c2ncccc21 | . | . | . | . | . | .
CCc1cc(=O)oc2cc(OC(C)C(=O)NCC3CCC(C(=O)O)CC3)c(Cl)cc12 (stereo unspecified) | / | . | / | / | / | .
C#C[C@H](N)CCC(=O)O | / | / | / | .[1.9 µM] | / | /
O=C(O)Cc1sc(Nc2ccccc2)nc1-c1cccs1 | .[9.22 µM] | . | . | .[10 µM] | . | 79µM
O=S(=O)(O)c1ccc(N=Nc2ccccc2)cc1 | .[9.22 µM] | . | . | .[10 µM] | .[14.2 µM] | .
CCCCNC(=S)N1CCN(C)CC1 | . | . | 8.9µM | . | . | .
Oc1ccc(N=Nc2ccccc2)o1 | / | . | / | / | / | 89µM
Oc1c(C(c2cccs2)N2CCN(c3ccccc3)CC2)ccc2cccnc12 (stereo unspecified) | . | . | 7.9µM | . | . | /
SMILES | HTT aggregate | FBPA coupling cs | JMJD2E inh | HTT ATP protect | GoLoco inh red | VDR inhibitor
Cc1cc2c(cc1Cl)N(C(=O)Nc1ccnc3ccccc13)CC2 | / | / | . | .[1.9 µM] | . | ?
Cn1c(SCC(=O)N2CCCc3ccccc32)ncc(C(=O)Nc2ccc(Cl)cc2)c1=O | / | / | / | / | / | .
Cc1cccc(Cc2cnc(N3C(=N)SC(C)C3=O)s2)c1 (stereo unspecified) | 22µM | . | . | . | . | .
COc1ccc(C(C)=O)c2c(O)cccc12 | . | -37 | . | . | / | .
C[C@H]1[C@H](C)CC[C@]2(C(=O)O)CC[C@]3(C)C(=CCC4[C@@]5(C)CC[C@H](O)C(C)(C)[C@@H]5CC[C@]43C)[C@H]12 (stereo partly specified) | / | . | . | .[1.9 µM] | . | /
COC(=O)c1c(-c2cccs2)csc1NC(=O)COc1ccc(C)cc1 | / | / | / | / | / | .
Cc1ccc(-n2ncc3c(N4CCCC4)ncnc32)c(C)c1 | ? | . | ? | . | . | .
Cc1ccc(C)c(CSc2c(C(C)C)cnc3c2c(=O)n(C)c(=O)n3C)c1 | / | / | / | / | / | .
CCn1c(=O)cc(OCC(=O)N2CCN(c3ccccc3OC)CC2)c2ccccc21 | / | / | / | / | / | .
